Screening data (PubChem)
ClpP mod = qHTS Assay for Activators of ClpP; ATP-dependent Clp protease proteolytic subunit (Bacillus subtilis (strain 168)), P80244; 1.9% of 340,000 active; purified B. subtilis ClpP, FRET peptide cleavage, 20 min; Potency, µM (series often up to 57.5 µM), for inactives: top-dose activity change, negative = active; active means well fitted falling curve with a large enough effect; inconclusive means small, poorly fitted or top-dose-only effect; inactive means no such curve, though single readings can be large or run the other way; further: the source files actives as falling curves though it sought activators and does not explain the sign; nearly all actives have a fitted effect of over 65% in size
Target sequence (P80244 whole entry, looked up): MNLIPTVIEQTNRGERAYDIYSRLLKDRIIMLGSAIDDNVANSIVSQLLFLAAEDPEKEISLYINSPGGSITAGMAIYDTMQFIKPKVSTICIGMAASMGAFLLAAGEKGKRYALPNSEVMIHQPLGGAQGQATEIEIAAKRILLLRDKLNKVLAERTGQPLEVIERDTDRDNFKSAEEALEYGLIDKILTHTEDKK
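Purified B. subtilis ClpP, 10 microg/mL final in Tris/HCl pH8 with KCl, BSA, glycerol and Tween-20, cleaved an Abz/nitrotyrosine-quenched decapeptide. Fluorescence (ex 320, em 430) was read at 0 and 20 min at room temperature. Delta was normalized to 5.8 microM ADEP and DMSO/no-enzyme controls.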
DT40 TDP1 no CPT = qHTS for Inhibitors of human tyrosyl-DNA phosphodiesterase 1 (TDP1): qHTS in cells in absence of CPT; DT40 Tdp1-/- hTDP1 cells, no CPT, ATP luminescence, 48 h; AID 686978, 2013; 15% of 420,000 active; Potency, µM (doses to about 46.2 µM), inactives show at the highest dose activity change, negative = growth inhibition, usual class: inhibitors; further: on the % scale 0 is the no-effect control and ±100 the full control effect; nearly all actives have a fitted effect of over 55% in size
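Camptothecin absent (DMSO only). Human TDP1-complemented DT40 knockout cells, 400 cells/well, 37 °C for minimum 48 hr; ATP measured via CellTiter-Glo, 30 min dark incubation, luminescence.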
DT40 TDP1 CPT = growth inhibition of DT40 Tdp1-/-;hTDP1 cells with camptothecin (screen for TDP1 inhibitors); 12% of 420,000 active; Potency, µM (highest dose often 46.2 µM), for inactives: at the top dose activity change, negative = growth inhibition, hits mostly inhibitors; chicken DT40 Tdp1-/-;hTDP1 cells + 20 nM CPT, ATP luminescence, 48 h; further: on the % scale 0 is the no-effect control and ±100 the full control effect; nearly all actives have a fitted effect of over 55% in size
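Chicken DT40 Tdp1-/- cells complemented with human TDP1, 400 cells/well, exposed to compounds plus 20 nM camptothecin for at least 48 h at 37 C; viability read as ATP content by CellTiter-Glo luminescence.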
TDP1 inh = TDP1 (human) enzyme inhibition. Q9NUW8. recombinant TDP1, AlphaScreen DNA substrate cleavage. Potency, µM (titrated, usually from 130 µM), inactives show at the top dose activity change, negative = inhibition, usual class: inhibitors. 0.28% of 350,000 active. AID 485290; further: on the % scale 0 is the no-effect control and ±100 the full control effect; nearly all actives have a fitted effect of over 40% in size
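Tdp1 1 nM final; 15 min RT w/ cpd; substrate 15 nM, 5 min; beads 10 ug/ml, 10 min; AlphaScreen read. Neg ctrl: no enzyme.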
ClpP inh valid = Bacillus subtilis ClpP inhibition, validated hit; shares compounds with ClpP mod; purified B. subtilis ClpP, FRET-FV substrate cleavage, 20 min; Potency, µM (series often up to 57.5 µM), for inactives: at the highest dose activity change, negative = inhibition, hits mostly inhibitors; 40% of 470 active; further: on the % scale 0 is the no-effect control and ±100 the full control effect; nearly all actives have a fitted effect of over 70% in size
* = called active by the depositor; ? = inconclusive; . = no result given; [ ] = another dose, or the depositor's remark. In the library only some 17% were active in any assay of this set; here they are far more common. Unless noted, the call rests on the fitted dose curve; in most records, active means well fitted curve in the direction sought with a large enough effect; inconclusive means small, poorly fitted or top-dose-only effect, or another doubt; inactive means no such curve, though single readings can be large; an effect the other way counts as inactive or inconclusive. Potency means the concentration at half of the fitted maximal effect.

SMILES	ClpP mod	DT40 TDP1 no CPT	DT40 TDP1 CPT	TDP1 inh	ClpP inh valid
Cc1cccc(OC(=O)Cn2c(C(F)(F)F)nc3ccccc32)c1	-6%	?	?	-8%	.
O=C(C[n+]1cccc(Br)c1)c1ccccc1	-2%	9%	-5%	.	.
Cc1cc(N2CCOCC2)nc2ccc(NC(=O)CCC(=O)N3CCCCC3)cc12	7.1µM*	-16%	-13%	4%	24µM*
CCOC(=O)N1c2ccccc2C=CC1OCC (centres undefined)	.	.	.	6%	.
O=C1CCCc2cc(S(=O)(=O)NCC3CCC(C(=O)Nc4ccccc4F)CC3)ccc2N1 (centres undefined)	-4%	?	?	-3%	.
Cc1ccccc1C(=O)Nc1cccc(NC(=O)c2ccc(-c3ccc(Br)cc3)o2)c1	139%	8.2µM*	23µM*	3%	?
O=C(c1ccccn1)N(Cc1ccco1)C1(C(=O)NC2CCCC2)CCCCC1	2.5µM*	?	-28%	7%	0%
COc1cc(C(=O)N2CCN(C(=O)c3cc(-c4ccccc4)n[nH]3)CC2)cc(OC)c1OC	-1%	17%	4%	5%	.
CC(=O)Oc1ccc(C(=O)Nc2ccccc2NC(=O)c2ccc(OC(C)=O)cc2)cc1	0%	-12%	-14%	.	.
Cc1cc2nc(-c3cc(NC(=O)c4cc5ccccc5o4)ccc3Cl)oc2cc1C	3.2µM*	16µM*	?	0%[12.3 µM]	19µM*
CCOc1cc(C2c3c(n[nH]c3C)C(=O)N2c2ccc(Br)cc2)ccc1O (centres undefined)	-1%	-23%	-16%	7%	.
COC(=O)c1cc(Cl)c(NC(=O)c2cc3ccccc3o2)cc1OC	37%	?	?	0%	-26%
N#CCCN(C(=O)COC(=O)C1CCN(S(=O)(=O)c2ccccc2C(F)(F)F)CC1)c1ccccc1	-1%	19%	6%	.	.
Cc1ccc(NC(=O)C2CCN(S(=O)(=O)c3ccc(F)cc3)CC2)cc1	0%	?	-28%	2%	.
COc1ccc2c(c1)c1ncn(CCN3CCNCC3)c(=O)c1n2C	2.2µM*	-28%	-28%	4%	19µM*
COc1ccc(NC(=S)NC2CCN(Cc3ccccc3)CC2)cc1OC	.	?	-8%	5%	.
Nc1nc2nc(-c3ccc(OCc4ccccc4)cc3)cc(C(F)(F)F)n2n1	7.1µM*	-16%	-17%	4%	17µM*
Cc1cccc(CCNC(=O)CCc2nc(-c3ccccc3F)no2)c1	0%	?	-24%	7%	.
CCOc1cc(C2NN=C(c3ccccc3)S2)ccc1OCc1ccccc1Cl (centres undefined)	3.5µM*	16µM*	?	.	?
COCOCCn1cc(CN2CCS(=O)(=O)N(Cc3ccc(-c4ccc(Cl)nc4)cc3)C(C)C2=O)nn1 (centres undefined)	0%	?	-22%	.	.
Cc1cc(C)nc(N/N=C/c2ccc(N3CCOCC3)cc2)n1	-5%	-16%	?	4%	.
Cc1cc(C)n2nc(NCc3ccccc3)nc2n1	10µM*	-1%	0%	-1%	24µM*
Cc1cccc(NC(=O)c2ccccc2C(=O)Nc2cccc(C)c2)c1	168%	-16%	-1%	.	-2%
Cc1cc(N2CCCCC2)nc2ccc(NC(=O)c3ccc(F)cc3)cc12	23%	15µM*	21µM*	5%	-8%
Cc1ccc(-n2c(-c3ccco3)nc3nc4ccccc4nc32)cc1F	2.8µM*	-18%	-27%	2%	?
CCC(=O)NC(c1ccco1)c1cc([N+](=O)[O-])c2cccnc2c1O (centres undefined)	.	.	.	2%	.
CCNc1nc(NCC)n2c(SCC(=O)Nc3ccc(OC)c(OC)c3)nnc2n1	46%	-4%	2%	-7%[0.505 µM]	0%
COc1ccc(S(=O)(=O)N2CCN(CC(=O)Nc3cc(OC)cc(OC)c3)CC2)cc1	66%	?	?	2%	1%
Cc1ccc2[nH]c3c(=O)n(CCN4CCNCC4)cnc3c2c1	8.9µM*	-14%	-2%	1%	22µM*
O=C(Nc1nc2nc(-c3ccccc3)cc(-c3ccccc3)n2n1)c1ccco1	7.9µM*	23µM*	23µM*	8%	12µM*
